USP8 inh: inhibitors of human USP8 deubiquitinase; 4.2% of 47,000 active; Ubiquitin carboxyl-terminal hydrolase 8 (Homo sapiens), P40818; inhibition, % at 20 µM; AID 1645853, 2021; purified USP8, Ub-rhodamine cleavage fluorescence, 30 min
USP17 inh: inhibitors of human USP17 deubiquitinase; Ubiquitin carboxyl-terminal hydrolase 17-like protein 5 (Homo sapiens), A8MUK1; purified USP17, Ub-rhodamine cleavage fluorescence, 3 h; inhibition, % at 50 µM; 6.5% of 47,000 active; AID 1645855, 2021
USP28 inh: inhibitors of human USP28 deubiquitinase; inhibition, % at 25 µM; purified USP28, Ub-rhodamine cleavage fluorescence, 30 min; 3% of 47,000 active
Target sequence (Q96RU2 whole entry, looked up): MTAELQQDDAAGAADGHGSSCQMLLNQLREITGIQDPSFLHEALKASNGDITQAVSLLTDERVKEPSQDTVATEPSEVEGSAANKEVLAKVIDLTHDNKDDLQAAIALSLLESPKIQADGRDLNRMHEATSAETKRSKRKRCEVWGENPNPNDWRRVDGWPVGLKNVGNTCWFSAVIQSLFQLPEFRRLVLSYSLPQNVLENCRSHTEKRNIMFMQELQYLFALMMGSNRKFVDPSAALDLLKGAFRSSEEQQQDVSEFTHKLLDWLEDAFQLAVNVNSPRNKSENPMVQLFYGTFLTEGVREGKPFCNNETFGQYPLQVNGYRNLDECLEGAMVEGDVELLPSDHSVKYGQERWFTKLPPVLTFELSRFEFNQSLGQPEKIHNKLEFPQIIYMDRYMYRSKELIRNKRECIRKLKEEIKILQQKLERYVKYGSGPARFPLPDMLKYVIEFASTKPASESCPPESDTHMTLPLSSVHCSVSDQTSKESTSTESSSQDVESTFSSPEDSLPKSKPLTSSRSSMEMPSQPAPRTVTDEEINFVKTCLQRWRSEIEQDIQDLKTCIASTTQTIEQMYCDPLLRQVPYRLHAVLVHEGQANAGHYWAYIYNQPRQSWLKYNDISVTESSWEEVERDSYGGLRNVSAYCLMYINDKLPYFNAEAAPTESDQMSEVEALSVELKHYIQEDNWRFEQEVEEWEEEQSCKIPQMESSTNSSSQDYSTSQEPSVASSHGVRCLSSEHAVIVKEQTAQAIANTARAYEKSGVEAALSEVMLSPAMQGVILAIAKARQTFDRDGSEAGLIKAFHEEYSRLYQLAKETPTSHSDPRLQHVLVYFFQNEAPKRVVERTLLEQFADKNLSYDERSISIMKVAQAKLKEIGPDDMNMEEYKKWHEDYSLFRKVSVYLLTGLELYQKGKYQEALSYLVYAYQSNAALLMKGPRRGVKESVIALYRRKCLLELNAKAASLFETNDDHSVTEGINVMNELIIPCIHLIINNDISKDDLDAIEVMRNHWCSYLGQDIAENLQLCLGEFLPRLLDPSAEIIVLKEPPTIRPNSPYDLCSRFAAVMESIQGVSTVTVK
USP30 inh: inhibitors of human USP30 deubiquitinase | purified USP30, Ub-rhodamine cleavage fluorescence | inhibition, % at 25 µM | 5.3% of 47,000 active | AID 1645860, 2021
Starred values were filed as active, the others as inactive. Most compounds without a hit are left out; they make up all but 13% or so of the library. Cut-off read from the data, not from the text of the source: active = inhibition above about 30%; inactive = the rest.

How did Cc1ccccc1NC(=O)Cn1ccc2ccn(Cc3ccccc3)c2c1=O do in these assays?
USP8 inh: 49.0*; USP17 inh: -4.2; USP28 inh: -24.2; USP30 inh: -61.6

How did COc1ccccc1NC(=O)c1cc(S(=O)(=O)N2CCc3ccccc3C2)ccc1Cl do in these assays?
USP8 inh: -47.2; USP17 inh: -18.7; USP28 inh: -0.6; USP30 inh: -6.8

How did COc1ccc(N(C(=O)CCCC(=O)Nc2ccccn2)C(C(=O)NC2CCCCC2)c2ccc(Cl)cc2)cc1 (configuration not stated) do in these assays?
USP8 inh: 27.3; USP17 inh: 32.9*; USP28 inh: 13.0; USP30 inh: 37.4*

What do the screens show for `COc1ccccc1CC(=O)Nc1cnc(-c2ccc(F)cc2)nc1`?
USP8 inh: 30.3*; USP17 inh: 12.4; USP28 inh: 2.7; USP30 inh: 7.0

What do the screens show for `Nc1nc(SCc2ccc([N+](=O)[O-])cc2)[nH]c(=O)c1NC(=O)c1ccco1`?
USP8 inh: 39.5*; USP17 inh: -27.2; USP28 inh: -1.5; USP30 inh: -33.6

What do the screens show for `O=C(c1ccc(S(=O)(=O)N2CCOCC2)cc1)N1CCN(C2=NS(=O)(=O)c3ccccc32)CC1`?
USP8 inh: 15.1; USP17 inh: 1.2; USP28 inh: 3.6; USP30 inh: 11.2

How did Cc1cc(CN2CC[C@H]3C[C@@H](C(=O)Nc4cccnc4C)O[C@@H]3C2)no1 do in these assays?
USP8 inh: -89.4; USP17 inh: 4.2; USP28 inh: 11.2; USP30 inh: 13.2

What do the screens show for `CN1C(=O)c2ccccc2C(=O)[C@@]2(C)CN(S(=O)(=O)c3ccccc3)C[C@@H]12`?
USP8 inh: 0.5; USP17 inh: 2.8; USP28 inh: 4.1; USP30 inh: 28.3

Results for Cc1cccc(NC(=O)Cn2c(-c3cnccn3)nc(C)c(C)c2=O)c1C ?
USP8 inh: -100.0; USP17 inh: 37.5*; USP28 inh: -0.5; USP30 inh: 75.9*

Results for CC(C)Nc1ncnc2c1c(C(=O)NCCN1CCOCC1)c1ccccn12 ?
USP8 inh: 9.0; USP28 inh: -15.7; USP30 inh: -54.6

How did CCCCN1CCN(c2ccc3c(c2)OCO3)C1=O do in these assays?
USP8 inh: 21.9; USP17 inh: 9.7; USP28 inh: 36.9*; USP30 inh: 11.7

Results for CCN1C(=O)C(C)(C)COc2ccc(NS(=O)(=O)c3cccc(F)c3)cc21 ?
USP8 inh: -16.9; USP28 inh: -9.3; USP30 inh: -14.6

How did N#C/C(=C\c1cccc(Oc2ncccn2)c1)c1ccc2c(c1)OCO2 do in these assays?
USP8 inh: 2.7; USP17 inh: 30.4*

How did CCn1nc(NS(=O)(=O)c2ccccc2)c2cc3cc(C)ccc3nc21 do in these assays?
USP8 inh: 19.5; USP28 inh: 17.2; USP30 inh: 25.8

How did CCc1cc(=O)n(CC(=O)NCc2ccc(F)cc2)c(N2CCOCC2)n1 do in these assays?
USP8 inh: 0.8; USP17 inh: 22.2; USP28 inh: 5.9; USP30 inh: 30.8*

What do the screens show for `CCN1CCCC1CN(Cc1cc2ccc(C)c(C)c2[nH]c1=O)C(=O)NCc1ccccc1` (configuration not stated)?
USP8 inh: -18.1; USP17 inh: 6.7; USP28 inh: -36.0; USP30 inh: -216.7

How did O=[N+]([O-])c1c(Cl)cccc1-c1c[nH]cc1Cl do in these assays?
USP8 inh: -10.7; USP17 inh: 7.7; USP28 inh: 47.9*; USP30 inh: 2.5

Results for CC1(C)CC[C@]2(C(=O)O)CC[C@]3(C)C(=CCC4[C@@]5(C)CC[C@H](O)[C@@](C)(CO)C5CC[C@]43C)[C@@H]2C1 (some centres not stated) ?
USP8 inh: 10.3; USP17 inh: 94.9*; USP28 inh: 81.8*; USP30 inh: 83.9*

How did O=C(NCC1CCCO1)c1ccccc1N1C(=O)[C@@H]2Cc3c([nH]c4ccccc34)C(c3ccc(F)cc3)N2C1=O (some centres not stated) do in these assays?
USP8 inh: -20.1; USP17 inh: -36.4; USP28 inh: -30.2; USP30 inh: -117.5

How did O=C(CC1CCCCC1)N1CCCC(c2nn(CCOc3ccccc3)c3nccnc23)C1 (configuration not stated) do in these assays?
USP8 inh: 19.9; USP17 inh: 26.2; USP28 inh: 22.7; USP30 inh: 34.6*

Results for COc1ccccc1NC(=O)N1CCC(c2nc(-c3cccc(C(F)(F)F)c3)no2)CC1 ?
USP8 inh: 17.0; USP17 inh: 7.9; USP28 inh: 7.5; USP30 inh: 15.9

How did O=C(COc1ccc(Cl)cc1)Nc1ccc(S(=O)(=O)Nc2ccccc2)cc1 do in these assays?
USP8 inh: 8.5; USP17 inh: 40.5*; USP28 inh: 20.6; USP30 inh: 37.5*

Results for O=C(NCc1cccnc1)c1cccnc1-c1nc2ccccc2s1 ?
USP8 inh: 1.4; USP17 inh: 15.6; USP28 inh: 5.7; USP30 inh: 13.1

Results for O=C(COc1ccc(-c2cnc3ccccc3n2)cc1)NC1CC1 ?
USP8 inh: 1.7; USP17 inh: -4.4; USP28 inh: -3.0; USP30 inh: 9.3

What do the screens show for `CCOc1ccc(-c2nc3c(cnn3-c3ccccc3)c(=O)[nH]2)cc1`?
USP8 inh: 1.3; USP17 inh: 37.2*; USP28 inh: -8.8; USP30 inh: -1.9

How did COc1ccc(/C(C#N)=C/c2cn[nH]c2)cc1 do in these assays?
USP8 inh: -2.3; USP17 inh: -21.3; USP28 inh: 4.1; USP30 inh: 2.1

Results for Cn1c(=O)c2ccc(C3CCN(C(=O)c4ccccc4)C3)nc2n(C)c1=O (configuration not stated) ?
USP8 inh: 24.9; USP17 inh: 3.1; USP28 inh: 5.7; USP30 inh: 12.4

Results for COc1ccc(CCNC(=O)CN2CCN(Cc3ccccc3F)C2=O)cc1OC ?
USP8 inh: 0.0; USP17 inh: 5.6; USP28 inh: 6.1; USP30 inh: 17.6

Results for CNC(=O)[C@H]1C[C@@H]2CN(C(=O)c3ccc(O)cc3)C(C)[C@H]1N2C (some centres not stated) ?
USP8 inh: 14.4; USP17 inh: 0.8; USP28 inh: -141.7; USP30 inh: -20.6

Results for COc1ccccc1CNC(=O)CCCCn1c(=O)c2ccccc2n(CC(=O)NCCC2=CCCCC2)c1=O ?
USP8 inh: -2.1; USP17 inh: 42.6*; USP28 inh: -2.8; USP30 inh: 3.7

Results for CCc1c(C)c(C#N)c2nc3ccccc3n2c1N1CCN(C2CCCC2)CC1 ?
USP8 inh: 7.4; USP17 inh: 61.9*; USP28 inh: 11.9; USP30 inh: 23.1

How did O=C(CCc1nc(CSc2nc3ccccc3[nH]2)no1)Nc1ccc(F)cc1F do in these assays?
USP8 inh: 2.2; USP17 inh: 7.1; USP28 inh: 9.9; USP30 inh: 15.0
